SARS 3CLpro inh: SARS-CoV 3CLpro protease inhibition. P0C6X7. recombinant SARS-CoV 3CLpro, quenched FRET peptide cleavage. inhibition, % at 6 µM. 290,000 tested, 0.14% active; in the data active = inhibition above about 12%
Yp Topo-I inh: Y. pestis Topo-I inhibition via cleavage products | Y. pestis Topo-I cleavage product accumulation, plate reader | activity, % at 10 µM | 360,000 tested, 0.064% active | AID 504884; in the data active = activity above about 50%, passing the limit was not always enough
MazF activator: MazEF (E. coli) toxin RNase activation; P0AE70; FAM/BHQ RNA-DNA oligo cleavage fluorescence, 5 h; activation, % at 20 µM; 350,000 tested, 0.32% active; AID 504720; in the data active = activation above about 50%
Target sequence (P0AE70 whole entry, looked up): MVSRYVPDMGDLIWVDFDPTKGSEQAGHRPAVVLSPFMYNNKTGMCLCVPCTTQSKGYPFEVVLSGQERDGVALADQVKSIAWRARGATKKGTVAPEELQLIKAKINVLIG
PriA SSB inh: blocks PriA binding to SSB C-terminal tail | 430,000 tested, 0.6% active | inhibition, % at 33 µM | AlphaScreen SSBct-PriA binding, biotinylated peptide | AID 1272365; in the data active = inhibition mostly above about 37%, no sharp cut-off; inactive = mostly below about 20%
Hits are given with their value; 0 = inactive; - = no result shown; + = active, no number; ! = a repeat was not active. Sampled rows, rich in hits. Any-hit rate of the full collection: about 0.9%.

SMILES | SARS 3CLpro inh | Yp Topo-I inh | MazF activator | PriA SSB inh
Cc1cc(C)c(C(=O)CSc2cccc3cccnc23)cc1C | - | - | - | 59
O=C(CCc1cccc(Cl)c1)N1CCC(N2CCC[C@@H]2COCc2ccccc2)CC1 | - | - | - | 0
CCn1c(-c2cccc(Br)c2)nc2ccccc21 | - | - | - | 0
O=S(=O)(NCCn1ccc(-c2ccccn2)n1)c1ccc(OC(F)(F)F)cc1 | - | - | - | 0
CC(O)(CNS(=O)(=O)c1ccc2c(c1)CCCC2)c1ccco1 (configuration not stated) | - | - | - | 0
O=C(NCCn1nc(-c2cccnc2)n(C2CC2)c1=O)c1ccsc1 | - | - | - | 0
COCCN=c1scc(-c2cc(OC)ccc2OC)n1N=Cc1c[nH]c2ccccc12 | - | - | - | 66
O=C(Nc1nnc(C2CCCO2)o1)C1COc2ccccc2O1 (configuration not stated) | - | - | - | 75
Cc1ccc(NCCN(C)C)c2c(=O)c3cc(O)ccc3sc12 | - | 0 | 0 | 62
CNc1nc(NCc2ccccc2)c2ccccc2n1 | 0 | 0 | 0 | 0
COc1ccc(N2C(=O)[C@@H]3[C@H](C2=O)[C@H](C(C)=O)N2c4ccccc4C=C[C@@H]32)cc1 | 0 | 0 | 0 | 0
COc1ccccc1CNC(=O)C(=O)Nc1cccc(Cl)c1C | - | - | - | 0
Oc1ccccc1-c1nc(NCc2ccccc2)c2ccccc2n1 | 0 | 0 | 63 | 0
O=C(c1cc(-c2ccccc2)on1)N1CCN(Cc2nc3ccccc3[nH]2)CC1 | - | - | - | 0
COC(=O)C1=NN(c2ccc(OC)cc2)C2C(=O)N(c3ccccc3OC)C(=O)C12 (configuration not stated) | 0 | 0 | 0 | 0
COc1ccc(Cl)cc1C(=O)Nc1c2c(nn1-c1cccc(C)c1C)CSC2 | - | - | - | 0
COc1cccc(-n2ccnc2SCC(=O)Nc2ccccc2C(F)(F)F)c1 | - | - | - | 44
Cn1ncc(N=Cc2c(O)ccc3ccccc23)c1C(=O)Nc1cccc(Cl)c1 | 0 | 0 | 360 | 0
O=[N+]([O-])c1ccccc1Nc1nc(-c2cccnc2)cs1 | 0 | 0 | 0 | 51.8
COc1ccc(C)cc1NC(=O)CSc1nccnc1-n1nc(C)cc1C | - | - | - | 0
CN(C)c1ccc(/C=C2/CCC/C(=C\c3ccc(N(C)C)cc3)C2=O)cc1 | - | - | - | 0
Nc1cc(=O)[nH]c(SCC(=O)N2N=C(c3ccc4ccccc4c3)CC2c2ccccc2)n1 (configuration not stated) | 0 | 53 | 0 | 0
COc1cccc(CNc2ccc3[nH]c(=O)[nH]c3c2)c1OCc1ccccc1Cl | 0 | 0 | 0 | 79
C[C@@H](Cc1ccco1)NS(=O)(=O)Cc1ccc(C(F)(F)F)cc1 | - | - | - | 0
O=C(CCSc1ccccc1)Nc1nc(-c2ccc(I)cc2)cs1 | - | - | - | 0
SMILES | SARS 3CLpro inh | Yp Topo-I inh | MazF activator | PriA SSB inh
COc1cccc(CCNC(=O)CC2CSc3nc4c(c(=O)n32)CCCC4)c1 (configuration not stated) | - | - | - | 0
CCOC(=O)c1c(C)n(-c2ccc(C)cc2)c2ccc(OCC(O)CNCC3CCCO3)cc12 (configuration not stated) | 0 | 0 | 0 | 0
Fc1ccc(NC(=S)N2CCCc3ccccc32)cc1 | 0 | 0 | 0 | 41.3
Nc1nc2c(s1)-c1cccc3cccc-2c13 | - | - | - | 66
CN1CCN(c2nc(-c3ccccn3)nc3ccccc23)CC1 | 0 | 0 | 0 | 46
Cc1cc(C)cc(NS(=O)(=O)c2ccc(F)c(C)c2)c1 | - | - | - | 0
Nc1nc(N)nc(-c2ccccn2)n1 | 0 | 0 | 0 | 78
Cc1c(N=Nc2c(O)[nH]c(=S)[nH]c2=O)c(=O)n(-c2ccccc2)n1C | 0 | 0 | 0 | 53
Cc1nc(N(C)C)nc(C)c1NS(=O)(=O)c1ccccc1Cl | - | - | - | 0
COc1ccc(C(NC(=O)c2cc(OC)ccc2OC)c2ccccc2)cc1 (configuration not stated) | 0 | 50.5 | 0 | 0
CCc1c(C)nc(-n2nc(C)cc2N)[nH]c1=O | - | - | - | 93
Cc1ccc2[nH]c(C)c(C=NNc3nc4ccccc4s3)c2c1 | - | - | - | 52
O=C(CCN1C(=O)/C(=C/c2ccccc2)SC1=S)NNC(=O)c1ccncc1 | 0 | 0 | 135 | 0
CCOC(=O)c1c(C)c(C(=O)N2CCc3ccccc3C2)c(C)n1CC | 0 | 0 | 0 | 39
COc1cccc(-n2ccnc2SCC(=O)Nc2ccccc2F)c1 | 0 | 0 | 0 | 0
O=[N+]([O-])c1ccc(NC2CCCC2)c2ccncc12 | 0 | 0 | 62.0 | 0
CC(=O)Oc1cccc2c1C(=O)C1CC=CC(OC(C)=O)C1C2=O (configuration not stated) | - | 61 | 0 | 0
CCOC(=O)CC(=O)CSc1nnc(NC(=O)Nc2ccc(F)cc2)s1 | - | - | - | 0
Cc1cccc(N=NC(=S)NNc2cccc(C)c2)c1 | - | 0 | 0 | 51.6
COC(=O)C1=CC(C(=O)c2cccs2)=NN(c2ccc(OC)cc2)C1C(=O)OC (configuration not stated) | 0 | 0 | 0 | 39
CC1CC(=O)C2=C(C1)OC(N)=C(C#N)C2c1coc2ccccc2c1=O (configuration not stated) | 0 | 0 | 85.1 | 0
CCCCOCCCn1c(NS(=O)(=O)c2ccc([N+](=O)[O-])cc2)c(S(=O)(=O)c2ccc(C)cc2)c2nc3ccccc3nc21 | - | - | - | 0
Cc1ccc(C)c(S(=O)(=O)Nc2cc3c4c(c2)CC(=O)N4CCC3)c1 | - | 0 | 0 | 0
CCn1nnc2c(=O)n(CC(=O)NCc3ccco3)cnc21 | - | - | - | 0
O=C(CCN1C(=O)/C(=C\c2ccccc2)SC1=S)NNC(=O)c1ccncc1 | 0 | 0 | 0 | 0
SMILES | SARS 3CLpro inh | Yp Topo-I inh | MazF activator | PriA SSB inh
COc1ccc(Br)cc1CNc1ccc2[nH]c(=O)[nH]c2c1 | 0 | 0 | 0 | 39
COc1cc(CNc2ccc3[nH]c(=O)[nH]c3c2)ccc1OCc1ccc(F)cc1Cl | 0 | 0 | 0 | 0
COCCN1CCCc2ccc(N)cc21 | - | - | - | 79
O=C(Nc1nc(-c2ccccn2)cs1)c1ccccc1[N+](=O)[O-] | - | - | - | 105.0
COc1ccc(OC)c(NC(=O)CSc2nccn2-c2ccc(F)cc2)c1 | - | - | - | 54
CCOC(=O)C1C(=O)C=C(c2ccc(C)cc2)CC1c1ccccc1 (configuration not stated) | 0 | 0 | 0 | 0
Cn1c(O)c(/C=C2\C=Nc3ccccc32)c(=O)n(C)c1=O | 0 | 0 | 141 | -
O=C(NCc1cccs1)N1CCC(S(=O)(=O)c2ccccc2)C1 (configuration not stated) | - | - | - | 0
O=C(Nc1nc(-c2ccccc2)cs1)c1ccccc1[N+](=O)[O-] | - | - | - | 84.4
Cc1ccc(-n2ccc(-c3nn(-c4ccccc4)ccc3=O)n2)cc1 | 0 | 0 | 0 | 0
Cc1csc(NC(=O)c2ccccc2[N+](=O)[O-])n1 | 0 | 0 | 0 | 0
O=c1c2ccccc2c(C=Nc2ccc(O)cc2)c(O)n1Cc1ccccc1 | 0 | 0 | + | 0
COc1ccc(C2=NC3(CCNCC3)N=C2SC)cc1 | - | - | - | 0
COc1ccccc1-n1ncc2c(C)nnc(SCC(=O)NCc3ccccc3Cl)c21 | - | - | - | 89!
Cc1cnnn1-c1ccc(C(=O)Nc2cccc(F)c2)cc1 | - | - | - | 0
O=C1/C(=C/NCc2ccccc2Cl)S(=O)(=O)N(Cc2ccccc2)c2ccsc21 | - | - | - | 0

Screening results deposited in PubChem by several laboratories.
